# Test results as given in the supplement of paper PMC8728848.
# About 410 targets per protein were measured; listed, in parts, are those with the strongest signals and a random draw of the rest.
# Tests used:
# Assay in all cases: glycan array binding signal (z-score within array); higher = stronger binding
# Settings in all cases: glycan notation: IUPAC condensed, linker removed
# [1] = molecular target: Fuc(a1-2)Gal(b1-4)GlcNAc(b1-3)Gal(b1-4)GlcNAc(b1-3)Gal(b1-4)GlcNAc
# Procedure, shortened: (§1)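 Negative Z-scores can be read as non-binding. The Z-score is calculated within each array and then averaged across arrays of one protein sequence at different concentrations or buffers and across linkers. Arrays, 3228 in all, were curated from the Consortium for Functional Glycomics database and kept only where the protein sequence was available.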
# [2] = molecular target: Fuc(a1-2)Gal(b1-4)[Fuc(a1-3)]GlcNAc(b1-2)Man(a1-6)[Fuc(a1-2)Gal(b1-4)[Fuc(a1-3)]GlcNAc(b1-2)Man(a1-3)]Man(b1-4)GlcNAc(b1-4)[Fuc(a1-6)]GlcNAc
# Procedure, shortened: as §1
# [3] = molecular target: Fuc(a1-2)Gal6S(b1-3)GlcNAc6S
# Procedure, shortened: as §1
# [4] = molecular target: Fuc(a1-2)Gal6S(b1-4)Glc6S
# Procedure, shortened: as §1
# [5] = molecular target: Fuc(a1-2)[Gal(a1-3)]Gal(b1-4)[Fuc(a1-3)]Glc
# Procedure, shortened: as §1
# [6] = molecular target: Fuc(a1-3)[Gal(b1-4)]GlcNAc(b1-2)Man(a1-3)[Fuc(a1-3)[Gal(b1-4)]GlcNAc(b1-2)Man(a1-6)]Man(b1-4)GlcNAc(b1-4)[Fuc(a1-6)]GlcNAc
# Procedure, shortened: as §1
# [7] = molecular target: Fuc(a1-3)[GalNAc(b1-4)]GlcNAc
# Procedure, shortened: as §1
# [8] = molecular target: Gal(a1-3)Gal(b1-3)GlcNAc(b1-2)Man(a1-3)[Gal(a1-3)Gal(b1-3)GlcNAc(b1-2)Man(a1-6)]Man(b1-4)GlcNAc(b1-4)GlcNAc
# Procedure, shortened: as §1
# [9] = molecular target: Gal(a1-3)Gal(b1-3)GlcNAc(b1-3)GalNAc
# Procedure, shortened: as §1
# [10] = molecular target: Gal(a1-3)Gal(b1-4)GlcNAc(b1-3)GalNAc
# Procedure, shortened: as §1
# [11] = molecular target: Gal(a1-4)Gal(b1-3)GlcNAc(b1-2)Man(a1-3)[Gal(a1-4)Gal(b1-3)GlcNAc(b1-2)Man(a1-6)]Man(b1-4)GlcNAc(b1-4)GlcNAc
# Procedure, shortened: as §1
# [12] = molecular target: Gal(a1-4)Gal(b1-4)GlcNAc(b1-2)Man(a1-3)[Gal(a1-4)Gal(b1-4)GlcNAc(b1-2)Man(a1-6)]Man(b1-4)GlcNAc(b1-4)GlcNAc
# Procedure, shortened: as §1
# [13] = molecular target: Gal(b1-3)GlcNAc(b1-3)Gal(b1-4)GlcNAc
# Procedure, shortened: as §1
# [14] = molecular target: Gal(b1-3)GlcNAc(b1-3)Gal(b1-4)GlcNAc(b1-6)[Gal(b1-3)GlcNAc(b1-3)]Gal(b1-4)Glc
# Procedure, shortened: as §1
# [15] = molecular target: Gal(b1-3)GlcNAc(b1-3)GalNAc
# Procedure, shortened: as §1
# [16] = molecular target: Gal(b1-3)GlcNAc(b1-6)Gal(b1-4)GlcNAc
# Procedure, shortened: as §1
# [17] = molecular target: Gal(b1-4)GlcNAc(a1-6)Gal(b1-4)GlcNAc
# Procedure, shortened: as §1
# [18] = molecular target: Gal(b1-4)GlcNAc(b1-2)Man(a1-3)[Gal(b1-4)GlcNAc(b1-2)Man(a1-6)]Man(b1-4)GlcNAc(b1-4)[Fuc(a1-6)]GlcNAc
# Procedure, shortened: as §1
# [19] = molecular target: Gal(b1-4)GlcNAc(b1-2)Man(a1-6)Man(b1-4)GlcNAc(b1-4)GlcNAc
# Procedure, shortened: as §1
# [20] = molecular target: Gal(b1-4)GlcNAc(b1-3)Gal(b1-4)Glc
# Procedure, shortened: as §1
# [21] = molecular target: Gal(b1-4)GlcNAc(b1-6)Gal(b1-4)GlcNAc
# Procedure, shortened: as §1
# [22] = molecular target: GalNAc(b1-3)Gal(a1-4)Gal(b1-4)GlcNAc(b1-3)Gal(b1-4)Glc
# Procedure, shortened: as §1
# [23] = molecular target: GalNAc(b1-3)Gal(a1-6)Gal(b1-4)Glc
# Procedure, shortened: as §1
# [24] = molecular target: GlcA(b1-3)GlcNAc
# Procedure, shortened: as §1
# [25] = molecular target: GlcA(b1-6)Gal
# Procedure, shortened: as §1
# [26] = molecular target: GlcNAc(a1-4)Gal(b1-4)GlcNAc(b1-3)Gal(b1-4)GlcNAc(b1-3)Gal(b1-4)GlcNAc
# Procedure, shortened: as §1
# [27] = molecular target: GlcNAc(a1-4)Gal(b1-4)GlcNAc(b1-3)Gal(b1-4)[Fuc(a1-3)]GlcNAc(b1-3)Gal(b1-4)[Fuc(a1-3)]GlcNAc
# Procedure, shortened: as §1
# [28] = molecular target: GlcNAc(b1-2)Man(a1-3)[GlcNAc(b1-2)Man(a1-6)]Man(b1-4)GlcNAc(b1-4)GlcNAc
# Procedure, shortened: as §1
# [29] = molecular target: GlcNAc(b1-2)[GlcNAc(b1-4)]Man(a1-3)[GlcNAc(b1-2)Man(a1-6)]Man(b1-4)GlcNAc(b1-4)GlcNAc
# Procedure, shortened: as §1
# [30] = molecular target: GlcNAc(b1-3)Gal(b1-4)GlcNAc
# Procedure, shortened: as §1
# [31] = molecular target: GlcNAc(b1-3)Man
# Procedure, shortened: as §1
# [32] = molecular target: Man(a1-2)Man(a1-3)Man
# Procedure, shortened: as §1
# [33] = molecular target: Man(a1-3)[Man(a1-6)]Man(a1-6)[Man(a1-2)Man(a1-3)]Man(b1-4)GlcNAc(b1-4)GlcNAc
# Procedure, shortened: as §1
# [34] = molecular target: Man(a1-3)[Man(a1-6)]Man(a1-6)[Man(a1-3)]Man
# Procedure, shortened: as §1
# [35] = molecular target: Man(a1-3)[Man(a1-6)]Man(b1-4)GlcNAc(b1-4)GlcNAc
# Procedure, shortened: as §1
# [36] = molecular target: Man(a1-3)[Man(a1-6)]Man(b1-4)GlcNAc(b1-4)[Fuc(a1-6)]GlcNAc
# Procedure, shortened: as §1
# [37] = molecular target: Neu5Ac(a2-3)Gal(b1-4)GlcNAc(b1-2)[Neu5Ac(a2-3)Gal(b1-4)GlcNAc(b1-6)]Man(a1-6)[Neu5Ac(a2-3)Gal(b1-4)GlcNAc(b1-2)Man(a1-3)]Man(b1-4)GlcNAc(b1-4)GlcNAc
# Procedure, shortened: as §1
# [38] = molecular target: Neu5Ac(a2-3)Gal(b1-4)GlcNAc(b1-3)Gal
# Procedure, shortened: as §1
# [39] = molecular target: Neu5Ac(a2-3)Gal(b1-4)GlcNAc6S
# Procedure, shortened: as §1
# [40] = molecular target: Neu5Ac(a2-6)Gal(b1-4)GlcNAc(b1-2)Man(a1-6)[GlcNAc(b1-2)Man(a1-3)]Man(b1-4)GlcNAc(b1-4)GlcNAc
# Procedure, shortened: as §1
# [41] = molecular target: Neu5Ac9Ac(a2-3)Gal(b1-3)GlcNAc
# Procedure, shortened: as §1
# [42] = molecular target: Neu5Gc(a2-3)Gal(b1-4)GlcNAc
# Procedure, shortened: as §1
binder,measurement,setting,value
"RVL (Remusatia vivipara), B5LYJ9 (protein) MAKLLLFLLPAILGLLVPRSAVALGTNYLLSGQTLDTEGHLKNGDFDLVMQDDCNLVLYNGNWQSNTANNGRDCKLTLTDYGELVIKNGDGSTVWKSGAQSVKGNYAAVVHPDGRLVVLGPSVFKIDPWVRGLNSLRFRNIPFTNNLLFSGQVLYGDGRLTAKNHQLVMQGDCNLVLYGGKYGWQSNTHGNGEHCFLRLNHKGELIIKDDDFKTIWSSRSSSKQGEYVLILQDDGFGVIYGPAIFETSSKRSIAAS",glycan array binding signal (z-score),[1],-0.272
same,glycan array binding signal (z-score),[2],9.79
same,glycan array binding signal (z-score),[3],0.483
same,glycan array binding signal (z-score),[4],-0.151
same,glycan array binding signal (z-score),[5],-0.32
same,glycan array binding signal (z-score),[6],0.076
same,glycan array binding signal (z-score),[7],-0.292
same,glycan array binding signal (z-score),[8],0.313
same,glycan array binding signal (z-score),[9],-0.166
same,glycan array binding signal (z-score),[10],-0.178
same,glycan array binding signal (z-score),[11],1.75
same,glycan array binding signal (z-score),[12],1.93
same,glycan array binding signal (z-score),[13],-0.252
same,glycan array binding signal (z-score),[14],-0.574
same,glycan array binding signal (z-score),[15],-0.055
same,glycan array binding signal (z-score),[16],0.004
same,glycan array binding signal (z-score),[17],-0.142
same,glycan array binding signal (z-score),[18],7.05
same,glycan array binding signal (z-score),[19],-0.136
same,glycan array binding signal (z-score),[20],-0.252
same,glycan array binding signal (z-score),[21],-0.216
same,glycan array binding signal (z-score),[22],-0.066
same,glycan array binding signal (z-score),[23],-0.17
same,glycan array binding signal (z-score),[24],-0.098
same,glycan array binding signal (z-score),[25],-0.23
same,glycan array binding signal (z-score),[26],0.124
same,glycan array binding signal (z-score),[27],0.3
same,glycan array binding signal (z-score),[28],0.913
same,glycan array binding signal (z-score),[29],2.4
same,glycan array binding signal (z-score),[30],-0.145
same,glycan array binding signal (z-score),[31],-0.227
same,glycan array binding signal (z-score),[32],-0.197
same,glycan array binding signal (z-score),[33],3.91
same,glycan array binding signal (z-score),[34],0.224
same,glycan array binding signal (z-score),[35],3.8
same,glycan array binding signal (z-score),[36],6.15
same,glycan array binding signal (z-score),[37],3.54
same,glycan array binding signal (z-score),[38],-0.103
same,glycan array binding signal (z-score),[39],-0.033
same,glycan array binding signal (z-score),[40],-0.207
same,glycan array binding signal (z-score),[41],-0.284
same,glycan array binding signal (z-score),[42],-0.111
